Laboratory results published in the supplement of paper PMC8253809.
Several values for one entry are separate records, joined by “and”; a condition that tells them apart may be missing. Equal values may be shown once.

Experiments:
Assay in all cases: growth inhibition (% activity, log2 RLU normalised to DMSO / staurosporine); higher = more growth inhibition
Conditions in all cases: 33 µM
[1] = test system: DIPGX29 (H3.3 K27M diffuse intrinsic pontine glioma line)
Method in brief: (§1)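 Approved drugs were tested in triplicate at a single final concentration of about 33 μM for 7 days at 37 °C, 5% CO2, on pHGG cell lines and H9-derived neural stem cells. Readout was CellTiter-Glo luminescence, log2-transformed and scaled per plate to % activity between solvent and positive control wells. The median over replicates gives the growth-inhibition value.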

[2] = test system: DIPGX37 (H3.3 K27M diffuse intrinsic pontine glioma line)
Method in brief: as §1

[3] = test system: DIPGX7 (H3.3 K27M diffuse intrinsic pontine glioma line)
Method in brief: as §1

[4] = test system: DIPGX9 (diffuse intrinsic pontine glioma line)
Method in brief: as §1

[5] = test system: HGGX39 (paediatric high-grade glioma line)
Method in brief: as §1

[6] = test system: HGGX6 (H3.3 G34R paediatric high-grade glioma line)
Method in brief: as §1

[7] = test system: HNSC
Method in brief: as §1

[8] = test system: SUDIPGIV (diffuse intrinsic pontine glioma line)
Method in brief: as §1

[9] = test system: SUDIPGVI (diffuse intrinsic pontine glioma line)
Method in brief: as §1

[10] = test system: SUDIPGXIII (diffuse intrinsic pontine glioma line)
Method in brief: as §1

| SMILES | growth inhibition [1] | growth inhibition [2] | growth inhibition [3] | growth inhibition [4] | growth inhibition [5] | growth inhibition [6] | growth inhibition [7] | growth inhibition [8] | growth inhibition [9] | growth inhibition [10] |
| --- | --- | --- | --- | --- | --- | --- | --- | --- | --- | --- |
| COc1cc(C(C)=O)ccc1OCCCN1CCC(c2noc3cc(F)ccc23)CC1 | 1.79% | 0.322% | 12.7% | 0.361% | 4.35% | 0.871% | 0.367% | 2.3% | -12.2% | 4.02% |
| CCOC(=O)C1=C(C)NC(C)=C(C(=O)OC)C1c1cccc([N+](=O)[O-])c1 (stereo not given) | -2.41% | 0.972% | 1.75% | -2.12% | 0.389% | -2.9% | 37.3% | -0.292% | -8.45% | 2.39% |
| C[C@H](N)[C@H](O)c1cccc(O)c1 | 2.35% | 0.0235% | 1.7% | 1.54% | 5.08% | 0.73% | 3.77% | 1.73% | 4.42% | 1.04% |
| Cc1ccc(C(=O)Nc2ccc(CN3CCN(C)CC3)c(C(F)(F)F)c2)cc1C#Cc1cnc2cccnn12 | 60.2% | 59.1% | 51.4% | 56.7% | 56.8% | 50% | 62.7% | 18.6% | 6.05% | 22.9% |
| CN1CCN2c3ccccc3Cc3ccccc3C2C1 (stereo not given) | 1.33% | -0.487% | 0.702% | -0.0886% | 2.14% | -2.26% | 2.01% | -0.203% | -0.707% | -2.33% |
| COc1ncnc(NS(=O)(=O)c2ccc(N)cc2)c1OC | 0.769% | 2.24% | 1.07% | 2.03% | 0.995% | 1.53% | -1.3% | -0.0587% | -0.393% | 1.69% |
| Cc1cc(=O)[nH]c(=S)[nH]1 | 0.66% | -0.151% | 2.93% | 1.41% | 3.23% | 0.504% | 4.39% | 2.24% | 4.36% | 1.21% |
| Nc1nnc(-c2cccc(Cl)c2Cl)c(N)n1 | -0.42% | -0.569% | -0.114% | -0.0846% | 0.648% | 0.473% | 0.358% | -1.97% | 0.284% | 0.73% |
| O=C(O)/C=C/c1ccc(Cn2ccnc2)cc1 | -4.29% and 0.0234% | -1.97% and 1.55% | -2.07% and 1.39% | -1.94% and 0.49% | -2.45% and 1.57% | -3.87% and 2.09% | 1.95% and -1.58% | -2.48% and 0.0369% | -6.52% and 1.83% | -0.879% and -16.2% |
| N=c1nc(N2CCCCC2)cc(N)n1O | 0.473% | -0.191% | 0.732% | -0.0641% | -0.0574% | -3.42% | 1.05% | -0.657% | 1.35% | -1.69% |
| Nc1cccc2c1C(=O)N(C1CCC(=O)NC1=O)C2=O (stereo not given) | 0.275% | 2% | 0.718% | -0.934% | -1.86% | -0.402% | 0.283% | -0.313% | 0.743% | -1.19% |
| CC(C)(C)NC(=O)[C@H]1CC[C@H]2[C@@H]3CC[C@H]4NC(=O)C=C[C@]4(C)[C@H]3CC[C@]12C | 1.8% | 1.06% | 2.69% | 0.827% | 2.11% | -0.348% | 4.13% | 0.54% | 1.81% | 0.754% |
| Cc1cc(=O)n(-c2ccccc2)n1C | -0.731% | -0.447% | -1.9% | 0.213% | -0.272% | -0.826% | -1.87% | 0.134% | 0.115% | 0.666% |
| CN(C)/N=N/c1[nH]cnc1C(N)=O | 5.71% | 3.55% | 2.2% | 3.08% | 9.03% | 7.4% | 4.41% | 12.8% | 2.55% | 0.947% |
| CC(=O)NS(=O)(=O)c1ccc(N)cc1 | 0.584% | 1.84% | 0.329% | 0.364% | 1.9% | 2.46% | -1.34% | -0.27% | 0.507% | 0.27% |
| CCOc1cc(CC(=O)N[C@@H](CC(C)C)c2ccccc2N2CCCCC2)ccc1C(=O)O | 0.598% | -0.0763% | 1.67% | -0.0677% | 0.171% | -1.18% | -2.28% | -0.496% | -6.9% | -1.55% |
| CC(=O)[C@H]1CC[C@H]2[C@@H]3C=CC4=CC(=O)CC[C@@]4(C)[C@@H]3CC[C@]12C | -0.886% | 4.22% | -0.136% | 0.45% | 1.86% | -2.88% | 6.39% | 2.11% | 0.865% | -1.05% |
| CCCC1O[C@@H]2C[C@H]3[C@@H]4CCC5=CC(=O)C=C[C@]5(C)[C@H]4[C@@H](O)C[C@]3(C)[C@]2(C(=O)CO)O1 (stereo not given in full) | 2.07% | -0.133% | -1.11% | 3.67% | 3.05% | 1.13% | -0.0191% | 40.8% | -5.45% | 18.8% |
| Clc1ccc(C(c2ccccc2Cl)C(Cl)Cl)cc1 (stereo not given) | -1.94% | -1.47% | -1.72% | -0.6% | -0.428% | -0.0252% | -1.09% | -1.24% | -1.05% | 1.43% |
| CN(C)CCN(Cc1cccs1)c1ccccn1 | 1.96% | 3.64% | 1.81% | 0.429% | 5.09% | 1.78% | 2.78% | 0.871% | 3.63% | 0.391% |
| O=C([O-])C(O)[C@H](O)[C@@H](O)[C@H](O)[C@H](O)CO.O=C([O-])C(O)[C@H](O)[C@@H](O)[C@H](O)[C@H](O)CO.[Ca+2] (stereo not given in full) | 2.16% | 4.54% | 2.65% | 1.24% | 2.2% | 1.87% | 2.4% | 0.563% | 2.72% | -0.395% |

| SMILES | growth inhibition [1] | growth inhibition [2] | growth inhibition [3] | growth inhibition [4] | growth inhibition [5] | growth inhibition [6] | growth inhibition [7] | growth inhibition [8] | growth inhibition [9] | growth inhibition [10] |
| --- | --- | --- | --- | --- | --- | --- | --- | --- | --- | --- |
| CCC1(c2ccccc2)C(=O)NCNC1=O | -1.25% | 0.454% | 0.246% | -0.432% | 2.69% | -0.575% | 3.35% | -1.41% | 0.425% | 0.0763% |
| CC(C)(C)NCC(O)c1ccc(O)c(CO)c1 (stereo not given) | -2.88% | -1.32% | -0.0436% | -1.85% | -1.15% | 1.2% | -1.34% | 1.26% | -4.26% | 1.25% |
| NS(=O)(=O)c1cc2c(cc1C(F)(F)F)NC(Cc1ccccc1)NS2(=O)=O (stereo not given) | -1.42% | 2.24% | -1.56% | -0.0939% | -0.621% | 1.26% | -0.523% | -1.96% | 0.355% | 0.995% |
| COCCOC(=O)C1=C(C)NC(C)=C(C(=O)OC/C=C/c2ccccc2)C1c1cccc([N+](=O)[O-])c1 (stereo not given) | 2.85% | 2.42% | 5.44% | 5.34% | 5.91% | 4.61% | 5.17% | 6.24% | 3.03% | 0.864% |
| O=c1[nH]c(=O)n([C@H]2C[C@H](O)[C@@H](CO)O2)cc1C(F)(F)F | -1.08% | 0.535% | -1.11% | 5.19% | 8.23% | -0.706% | 57.7% | 13.1% | -3.24% | 2.3% |
| COC(=O)N[C@H](C(=O)N[C@@H](Cc1ccccc1)[C@@H](O)CN(Cc1ccc(-c2ccccn2)cc1)NC(=O)[C@@H](NC(=O)OC)C(C)(C)C)C(C)(C)C | -2.79% | -2.21% | 1.19% | -1.97% | -2.26% | -3.15% | -5.7% | -0.315% | -14.4% | 0.413% |
| Clc1ccc2c(c1)CCc1cccnc1C2=C1CCNCC1 | -4.02% | -0.355% | -2.28% | -0.408% | 0.308% | -1.66% | 0.109% | -0.876% | -0.303% | 0.814% |
| COc1cnc(NS(=O)(=O)c2ccc(N)cc2)nc1 | -0.629% | 0.775% | -0.856% | 0.181% | -0.248% | 0.442% | 0.00282% | -1.59% | 0.403% | 1.01% |
| COC(=O)[C@H](Cc1ccccc1)NC(=O)[C@@H](N)CC(=O)O | -2.32% | -1.81% | -2.17% | -2.28% | -1.24% | 0.801% | -5.7% | -2.58% | -1.43% | -6.7% |
| CCOC(=O)C1=C[C@@H](OC(CC)CC)[C@H](NC(C)=O)[C@@H](N)C1 | -0.948% | 0.933% | -0.6% | -0.724% | -0.188% | 0.263% | 0.516% | 1.15% | 0.0268% | -0.397% |
| CN1CC(=O)N2[C@H](c3ccc4c(c3)OCO4)c3[nH]c4ccccc4c3C[C@@H]2C1=O | -0.154% | 2.3% | 0.64% | 0.257% | 2.46% | 0.71% | -0.244% | 0.899% | -1.44% | 2.73% |
| N[C@@H](Cc1ccc(O)c(O)c1)C(=O)O | -0.663% | 0.423% | -0.313% | 0.542% | 2.68% | 1.4% | 0.395% | -0.394% | -1.98% | -0.139% |
| Nc1ccn([C@H]2CC[C@@H](CO)O2)c(=O)n1 | 1.28% | 0.314% | 0.245% | 2.8% | 6.49% | 1.48% | 17.8% | 15.2% | 0.499% | 1.84% |
| CCN1CCN(c2cc(-c3ccc(F)cc3)c3c(n2)CCCCCC3)CC1 | 9.89% | 1.2% | 21.9% | 4.47% | 10.1% | 0.894% | 5% | 4.82% | 4.25% | 2.42% |
| CCCCOc1ccc(C(=O)CCN2CCCCC2)cc1 | 3.95% | 1.81% | 13% | 3.6% | 8.09% | 7.94% | 6.88% | 0.947% | 1.6% | 1.44% |
| Cc1noc(NS(=O)(=O)c2ccc(N)cc2)c1C | -0.149% | -0.401% | -0.198% | -0.0916% | 2.16% | -1.61% | 29.4% | -0.587% | -0.478% | -3.55% |
| O=C(O)c1ccc(-n2nc(-c3ccccc3O)nc2-c2ccccc2O)cc1 | -3.59% | -2.58% | 0.0493% | -2.68% | -2% | -3.44% | 1.36% | -5.33% | -6.58% | 0.207% |
| CC(=O)[C@H]1CC[C@H]2[C@@H]3CC=C4C[C@@H](O)CC[C@]4(C)[C@H]3CC[C@]12C | -0.784% | -0.0978% | -1.68% | -0.764% | -1.75% | -0.479% | -2.77% | -1.85% | -0.676% | 0.295% |
| O=C(CCNNC(=O)c1ccncc1)NCc1ccccc1 | -2.81% | 1.16% | -0.869% | -2.76% | -1.32% | -1.96% | 2.79% | -2.06% | -1.86% | 0.338% |
| C=C[C@]1(C)C[C@@H](OC(=O)CSC(C)(C)CNC(=O)[C@H](N)C(C)C)[C@]2(C)[C@H](C)CC[C@]3(CCC(=O)[C@H]32)[C@@H](C)[C@@H]1O | 2.79% | 0.213% | 4.74% | 1.8% | 20.9% | 4.36% | 15.7% | 29.9% | 1.61% | 46.4% |
